SMN2 splice up = increases expression of the SMN2 splice variant. HEK293 SMN2-luciferase splicing reporter, luminescence, 30-36 h. Potency, µM (highest dose often 46.1 µM), usual class: activators. hit rate 2.8% among 210,000. AID 1458; further: nearly all actives have a fitted effect of over 55% in size
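HEK293 cells carry an SMN2 minigene-luciferase reporter in which exon 7 inclusion puts luciferase in frame. Cells were seeded at 2000 cells/well, attached for 10-12 hours, then exposed to compounds for 30-36 hours at 37C before ONE-Glo luminescence.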
Luc counter = blocks Kinase-Glo luciferase, a counter-screen artifact. Kinase-Glo luciferase, ATP luminescence, 8 min. Q27757. Potency, µM (series often up to 38.3 µM), usual class: inhibitors. AID 1379. hit rate 0.28% among 200,000; further: nearly all actives have a fitted effect of over 60% in size
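Light output from Kinase-Glo luciferase with luciferin and 10 uM ATP in 50 mM imidazole pH 7.2, KCl, MgCl2, Tween 20, BSA; compound pin-delivered, 8-min ambient incubation, then luminescence read.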
FLuc modulator = inhibits or activates purified firefly luciferase, miR-21 counter-screen | P08659 | purified FLuc, Km substrates, luminescence inhibition | Potency, µM (doses to about 57.5 µM), actives largely listed as inhibitors | hit rate 6.9% among 360,000 | AID 588342; further: nearly all actives have a fitted effect of over 55% in size
Target sequence (P08659 whole entry, looked up): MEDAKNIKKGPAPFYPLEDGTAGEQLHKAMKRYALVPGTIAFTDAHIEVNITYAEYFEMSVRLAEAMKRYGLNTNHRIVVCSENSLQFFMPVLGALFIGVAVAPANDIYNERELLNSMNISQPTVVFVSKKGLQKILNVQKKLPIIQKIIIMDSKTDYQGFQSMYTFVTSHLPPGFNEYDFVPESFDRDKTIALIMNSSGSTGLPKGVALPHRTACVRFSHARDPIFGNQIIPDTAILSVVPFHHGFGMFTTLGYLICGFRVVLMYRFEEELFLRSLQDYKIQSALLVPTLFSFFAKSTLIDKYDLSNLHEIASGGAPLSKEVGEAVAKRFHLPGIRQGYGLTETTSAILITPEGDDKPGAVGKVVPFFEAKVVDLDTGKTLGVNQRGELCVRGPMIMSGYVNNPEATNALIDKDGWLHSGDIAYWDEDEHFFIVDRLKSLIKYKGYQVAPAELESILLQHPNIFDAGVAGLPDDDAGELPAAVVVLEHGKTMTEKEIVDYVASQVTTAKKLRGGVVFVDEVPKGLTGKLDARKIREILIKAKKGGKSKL
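Purified P. pyralis luciferase (10nM final) with 10uM D-luciferin and 10uM ATP (Km levels) in 50mM Tris acetate pH 7.5, 10mM Mg acetate, 0.01% Tween-20, 0.05% BSA; qHTS 6-point titration, ~60 µM downward; luminescence read.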
ELG1 genotox = genotoxicity induction in ELG1-luciferase HEK293T cells; HEK293T ELG1-luciferase reporter, luminescence, 16 h; Potency, µM (titrated, usually from 46 µM), hits mostly activators; hit rate 1.3% among 330,000; further: nearly all actives have a fitted effect of over 60% in size
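Genotoxicity was scored as increased ELG1-luciferase reporter signal, measured by ONE-Glo luminescence (30 min, room temperature). Compound or vehicle exposure of the HEK293T reporter cells lasted 16 hr at 37°C.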
Rab9 promoter act = activators of Rab9 promoter. Huh7 Rab9 promoter-luciferase reporter, luminescence, 24 h. Potency, µM (top dose mostly 9.22 µM), most hits filed as activators. hit rate 2.8% among 320,000; further: nearly all actives have a fitted effect of over 60% in size
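Using Huh7 cells stably transfected with Rab9 promoter–luciferase, compounds were incubated 24 h at 37 °C, 5% CO2; luciferase luminescence was read 10 min after reagent addition.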
NPC1 prom act = NPC1 promoter activation; Huh7 NPC1 promoter luciferase reporter, 24 h; Potency, µM (top dose mostly 9.22 µM), most hits filed as activators; hit rate 2.4% among 320,000; further: nearly all actives have a fitted effect of over 60% in size
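Cells: Huh7 expressing luciferase under the NPC1 promoter, 1500/well. Seeded 2 h, compound added, incubated 24 h at 37 °C. Luciferase reagent, 10 min ambient, then luminescence.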
Numbers stand for hits; i = inactive; ? = inconclusive; nt = no result given. Sampled rows, rich in hits. Any-hit rate of the full collection: about 7.5%. The call rests on the fitted dose curve; in most records, active means well fitted curve in the direction sought with a large enough effect; inconclusive means small, poorly fitted or top-dose-only effect, or another doubt; inactive means no such curve, though single readings can be large; an effect the other way counts as inactive or inconclusive.

SMILES	SMN2 splice up	Luc counter	FLuc modulator	ELG1 genotox	Rab9 promoter act	NPC1 prom act
COc1cc(NC(=O)c2nnn(CC(=O)Nc3cc(C)ccc3C)c2N)cc(OC)c1	nt	nt	i	nt	nt	nt
Cc1ccc(-c2noc(CCC(=O)Nc3ccc4c(c3)OCO4)n2)cc1	i	i	i	i	i	i
O=C(Nc1nnc(-c2ccc(F)cc2)s1)c1ccco1	nt	nt	2.7µM	?	3.2µM	2.8µM
Cc1ccc2oc(-c3ccc(C)c(NC(=O)/C=C/c4ccco4)c3)nc2c1	?	nt	12µM	nt	nt	nt
Cc1ccc2oc(C(=O)NCCCN3CCOCC3)c(C)c2c1	nt	nt	13µM	18µM	4µM	3.2µM
Cn1cc(SCC(=O)Nc2ccc3c(c2)OCCO3)c2ccccc21	i	i	17µM	?	i	i
Cc1ccc2nc(-c3ccccc3)cc(C(=O)NCC3CCCO3)c2c1 (centres undefined)	nt	nt	5.36µM	i	i	i
Cc1cc(C)nc(-n2nc(C)c(Sc3ccc(F)cc3)c2N)n1	15.8µM	i	10.7µM	?	3.55µM	2.51µM
COC(=O)c1sc(N/N=C/c2ccc(C(C)C)cc2)nc1C	nt	nt	19µM	i	?	i
COc1ccc(Br)c2c1-c1nc(NC(=O)c3ccc(F)cc3)sc1C2	i	nt	i	nt	nt	nt
CCc1ccccc1NC(=O)CN(C)C(=O)CSc1nn(-c2ccc(F)cc2)c(=S)s1	i	i	i	i	i	i
CC(=O)Nc1cccc(NC(=O)CSc2cn(CC(=O)N3CCCCCC3)c3ccccc23)c1	nt	nt	i	nt	nt	nt
Cc1ccc(/C=N/NC(=O)NC2CCCCC2)o1	i	i	i	i	i	i
O=C(NCc1ccccn1)Nc1cccc(NC(=O)NCc2ccccn2)c1	?	i	?	?	i	i
O=S(=O)(Nc1cccc(-c2ccc(N3CCOCC3)nn2)c1)c1cc(Cl)ccc1Cl	nt	nt	7.6µM	?	?	i
CCn1cc(Br)c(C(=O)Nc2ccc(F)c(Cl)c2)n1	i	i	17µM	?	2.8µM	2.2µM
C/C(=N\NC(=O)Cc1cccn1C)c1ccco1	nt	nt	i	i	i	i
COc1ccc(-c2c(C)nn3c(N4CCN(c5ccccc5F)CC4)cc(C)nc23)cc1OC	i	nt	i	nt	nt	nt
Cc1cccc(C)c1OCC(=O)Nc1ncn[nH]1	i	i	i	i	i	i
O=C(Nc1nccs1)c1ccc2c(c1)C(=O)N(Cc1cccnc1)C2=O	nt	nt	23.9µM	i	i	i
COc1ccccc1CNC(=O)c1ccc2nc(CCc3ccccc3)oc2c1	nt	nt	i	nt	nt	nt
O=C(Nc1cccc(C(F)(F)F)c1)c1cncs1	nt	nt	i	i	i	i
CCSc1nsc(NC(=O)Nc2cccc(F)c2)n1	nt	nt	19µM	i	i	i
COc1ccc2c(c1)CC/C(=C/c1ccccn1)C2=O	nt	nt	5.36µM	i	?	?
Cc1cnc(SCc2ccc(Cl)cc2Cl)[nH]c1=O	nt	nt	21.3µM	i	i	i
SMILES	SMN2 splice up	Luc counter	FLuc modulator	ELG1 genotox	Rab9 promoter act	NPC1 prom act
O=C(Nc1ccc(Cl)cc1)/C(=C/c1cccc(O)c1)c1nc2ccccc2s1	i	i	?	i	i	i
CC(C)NC(=S)N/N=C/c1sc(N2CCCCC2)nc1-c1cccs1	i	i	3µM	i	i	i
CC(=O)CCC(=O)OCC(=O)Nc1ccc(SC(F)F)cc1	i	i	i	i	i	i
CC(=O)c1cc2c(cc1N/C(=N/S(=O)(=O)c1ccc(C)cc1)c1ccc(F)cc1)OCO2	nt	nt	i	nt	nt	nt
CN(C)c1ccc(N=C/C=C2\N(C)c3ccccc3C2(C)C)cc1	i	i	15µM	i	i	i
C=CCSc1cc(C)nc2c(-c3ccccc3)cnn12	nt	nt	3.38µM	?	3.55µM	i
CC(=O)c1cccc(OCc2cc(C(=O)N(C)C(C)c3ccccn3)no2)c1 (centres undefined)	nt	nt	i	i	i	i
O=C(Oc1ccc2c(c1)C(=O)c1ccccc1CO2)c1ccccc1	i	i	21.3µM	?	i	i
Cc1ccc(Nc2nc(C3CC3)cs2)cc1	4µM	i	3.8µM	8.2µM	3.5µM	4µM
O=[N+]([O-])c1ccc(N/N=C/c2ccc(OCc3cccc4ccccc34)cc2)nc1	i	i	i	21µM	i	i
CCc1cccc(NC(=O)CCn2c(=O)c3cccn3c3cccnc32)c1	nt	nt	i	nt	nt	nt
Cc1ccc(C(=O)Nc2ccccc2C(=O)NC(C(=O)O)C(C)C)cc1 (centres undefined)	12.6µM	i	10.7µM	?	?	?
COc1ccc(OC)c(NC(=O)CCCOc2cc(=O)n(C)c3ccccc23)c1	i	nt	i	nt	nt	nt
O=C(COc1ccccc1F)c1ccc(O)cc1O	i	i	?	i	i	i
Cc1ccc(NC(=O)C2CC2c2ccccc2)c([N+](=O)[O-])c1 (centres undefined)	nt	nt	19µM	?	i	?
COC(=O)C1=C(C)NC(=O)/C1=C\c1cc(C)n(-c2cccc(C)c2)c1C	i	i	27µM	i	i	i
CC(=O)Oc1ccc2c(=O)c(Oc3ccccc3)coc2c1OC(C)=O	?	i	i	i	i	i
COCc1cc(C)nc2sc3c(=O)n(-c4cc(C)ccc4C)nnc3c12	i	nt	i	nt	nt	nt
Cc1ccc(C(=O)Nc2scc(-c3ccccc3)c2C(=O)O)o1	i	i	15.1µM	i	i	i
CCc1cccc2c(C(=O)COC(=O)c3nn(C)c(=O)c4ccccc34)c[nH]c12	i	i	13µM	i	i	i
Cc1ccc(NC(=O)Cn2ccn(-c3ccccc3)c(=O)c2=O)cc1	nt	nt	i	nt	nt	nt
[O-]/[N+](=C\c1ccc(OC(F)F)cc1)c1ccccc1	i	i	15µM	i	?	?
O=C(Nc1ccc2[nH]ncc2c1)c1ccc(F)cc1	nt	nt	8.5µM	?	2.2µM	2.8µM
CC(C(=O)N1CCN(C(=O)c2ccco2)CC1)n1sc2ccccc2c1=O (centres undefined)	nt	nt	i	i	i	i
CSc1ccccc1NC(=O)Nc1cccc(F)c1	nt	nt	21µM	i	?	i
Cc1cccc(OCCCC(=O)Nc2ccc(S(=O)(=O)Nc3onc(C)c3C)cc2)c1	i	i	i	i	i	i
O=C(Nc1ccc(O)c(C(=O)O)c1)c1ccc2c(c1)C(=O)N(CC1CCCO1)C2=O (centres undefined)	i	i	9.53µM	i	i	i
CN(C(=O)c1ccc2c(c1)N(Cc1cccc(Cl)c1)C(=O)c1ccccc1S2(=O)=O)C1CCCCC1	nt	nt	i	nt	nt	nt
Cc1[nH]n(-c2ccccc2)c(=O)c1C(c1cc(Cl)ccc1O)c1c(C)[nH]n(-c2ccccc2)c1=O	i	nt	19µM	nt	nt	nt

Screening data (PubChem)
